# From PubChem BioAssay
# Compounds with a hit are over-represented: about 11% of the library has one in this group of screens.
# HPGD block = HPGD (human) dehydrogenase inhibition | P15428 | purified HPGD, NADH fluorescence kinetic, PGE2 substrate | Potency, µM, inactives show at the top dose activity change, negative = inhibition, most hits filed as inhibitors | actives 4.3% (n = 150,000) | AID 894; note: potency is the fitted concentration of half-maximal effect; % is set by controls: 0 for no effect and ±100 for the full control effect
# Target sequence (P15428 whole entry, looked up): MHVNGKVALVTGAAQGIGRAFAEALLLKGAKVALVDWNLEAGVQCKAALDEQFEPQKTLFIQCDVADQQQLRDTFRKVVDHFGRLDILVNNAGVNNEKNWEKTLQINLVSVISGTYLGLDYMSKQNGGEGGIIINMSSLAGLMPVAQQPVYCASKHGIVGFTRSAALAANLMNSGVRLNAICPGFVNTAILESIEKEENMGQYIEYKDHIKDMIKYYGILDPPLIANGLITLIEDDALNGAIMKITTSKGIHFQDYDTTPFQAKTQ
#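 20 nM HPGD preincubated 15 min at room temperature with compound in 50 mM Tris-HCl pH 8, 0.01% Tween 20. Started with 1 mM NAD+ and 30 uM prostaglandin E2; NADH fluorescence (360/450 nm) read 5 times over 30-s intervals, last minus first.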
# HTT aggregate = inhibitors of mutant huntingtin aggregate formation in PC12 cells; PC12 HttQ103-GFP aggregates, Acumen cytometry, 40 h; Potency, µM (titrated, usually from 46.1 µM), for inactives: at the top dose activity change, negative = inhibition, actives largely listed as inhibitors; actives 1.1% (n = 220,000); active = well fitted curve in the direction sought with a large enough effect; inconclusive = small, poorly fitted or top-dose-only effect, or another doubt; inactive = no such curve, though single readings can be large; an effect the other way counts as inactive or inconclusive; note: potency is the fitted concentration of half-maximal effect; % is set by controls: 0 for no effect and ±100 for the full control effect; nearly all actives have a fitted effect of over 60% in size
#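 Huntingtin Q103 exon 1–GFP aggregates in induced PC12 cells (100 nM tebufenozide) were quantified by cytometry from lysates, with compounds dosed in titration.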
# ALDH1A1 inh = blocks purified human ALDH1A1 activity; P00352; Purified ALDH1A1, NADH fluorescence, propionaldehyde substrate; Potency, µM (highest dose often 75.3 µM), inactives show at the highest dose activity, negative = inhibition, actives largely listed as inhibitors; actives 7.3% (n = 220,000); AID 1030;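 note: potency is the fitted concentration of half-maximal effect; plate controls were no enzyme wells and a reference inhibitor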
# Target sequence (P00352 whole entry, looked up): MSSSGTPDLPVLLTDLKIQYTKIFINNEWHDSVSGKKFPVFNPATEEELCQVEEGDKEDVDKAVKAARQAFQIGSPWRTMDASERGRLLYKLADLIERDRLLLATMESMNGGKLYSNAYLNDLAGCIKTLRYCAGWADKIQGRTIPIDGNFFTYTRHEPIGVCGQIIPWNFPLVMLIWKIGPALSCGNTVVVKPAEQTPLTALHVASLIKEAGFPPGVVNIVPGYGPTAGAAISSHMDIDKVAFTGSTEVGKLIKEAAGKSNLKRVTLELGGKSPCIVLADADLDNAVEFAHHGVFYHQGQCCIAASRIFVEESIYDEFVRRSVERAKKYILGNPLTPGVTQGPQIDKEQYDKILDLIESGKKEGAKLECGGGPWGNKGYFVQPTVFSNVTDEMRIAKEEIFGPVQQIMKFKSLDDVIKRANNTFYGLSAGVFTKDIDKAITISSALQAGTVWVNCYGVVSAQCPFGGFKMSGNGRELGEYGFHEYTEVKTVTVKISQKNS
# PNC assembly inh = perinucleolar compartment assembly inhibition | activity change (PNC), negative = inhibition, % at 10 µM | PC3M PTB-GFP, PNC prevalence imaging, 16 h; hits give low values | actives 3.1% (n = 140,000);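 active = readout at or below -70, meaning at least 70% loss of cells showing the perinucleolar compartment, a nuclear body marking cancer cells; inconclusive = readout between -30 and a set limit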;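 note: plate controls were DMSO wells for no effect and camptothecin positive control wells for full effect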
#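 Read-out is percentage of cells bearing a perinucleolar compartment, from automated 20x imaging of fixed, Hoechst-stained PC3M PTB-GFP cells. Cells were seeded 4 h, then exposed 16 h to compound (23 nl of library stock) in duplicate plates.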
# RGS12 GoLoco inh = blocks human Gai1 binding to RGS12 GoLoco peptide, red readout | Gai1:RGS12 GoLoco peptide FP, rhodamine, 10 min | Potency, µM (series often up to 61.6 µM), for the others: at the top dose activity, negative = inhibition, actives largely listed as inhibitors | actives 0.44% (n = 230,000) | AID 880; active = well fitted inhibition curve with a large enough effect, not every such curve was filed as active; inactive = no such curve, though single readings can be large or run the other way; note: potency is the fitted concentration of half-maximal effect; % is set by controls: 0 for no effect and ±100 for the full control effect; nearly all actives have a fitted effect of over 30% in size
# HTT cytoprotect = Huntington cell model cytoprotection by ATP luminescence; PC12 HTT-Q103 induced, cytoprotection, ATP luminescence, 40 h; Potency, µM (doses to about 56.4 µM), without a hit: cytoprotection (ATP increase), actives largely listed as activators; actives 0.14% (n = 230,000); AID 1471; active = well fitted curve in the direction sought with a large enough effect; inconclusive = small, poorly fitted or top-dose-only effect, or another doubt; inactive = no such curve, though single readings can be large; an effect the other way counts as inactive or inconclusive; note: potency is the fitted concentration of half-maximal effect; % of control where 0% means no effect; nearly all actives have a fitted effect of over 45% in size
#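 Huntington model: PC12 line, ecdysone-inducible HTTQ103 exon1–GFP, tebufenozide 100 nM. Test articles in a dose series. Endpoint luminescence from cellular ATP.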
# Active calls of the source: *; ? = inconclusive; nt = no result given; [ ] = dose if it differs, or a comment. Unless noted, calls come from the whole dose curve; as a rule, active = well fitted inhibition curve with a large enough effect (not every such curve was filed as active); inconclusive = small, poorly fitted or top-dose-only effect, or another doubt; inactive = no such curve, though single readings can be large or run the other way.
SMILES,HPGD block,HTT aggregate,ALDH1A1 inh,PNC assembly inh,RGS12 GoLoco inh,HTT cytoprotect
COc1ccccc1NC(=O)CNC(=O)c1ccccc1C,20µM*,-5%[9.22 µM],-11%,-108*,-6%,-8%
Cc1ccc(N2CCN(C(=S)c3ccc(-c4cccc([N+](=O)[O-])c4)o3)CC2)cc1,nt,-27%,3.2µM*,nt,25%,-20%
CC1=CC(C)(C)N(C(=O)CNC2CCCCC2)c2cc(C)ccc21,nt,9%[9.22 µM],-12%,nt,-11%,12%[10 µM]
CCn1c(=O)c2cc(C(=O)N(C)c3ccccc3F)sc2c2ccccc21,nt,5%[9.22 µM],25µM*,nt,1%,5%[10 µM]
CCOc1c(C)cc2[nH]c(CCC(=O)O)nc2c1C,-2%,11%,2%,-119*,5%,8%[1.9 µM]
COc1ccc(-c2coc3cc(O)ccc3c2=O)c(O)c1O,7.1µM*,nt,8.9µM*,nt,-3%,-29%
Cc1ccc(SC(=O)COc2ccccc2C)cc1,-20%,-12%,6%,-112*,-2%,14%
O=C(COc1nncc2ccccc12)Nc1ccc(F)c(F)c1,nt,?,3%,nt,-3%,-18%
CC(C)C(=O)NC(=S)Nc1ccccc1C(F)(F)F,nt,7%,?,?,nt,6%
C=C[C@]1(C)C[C@H](OC(=O)CO)[C@]2(C)C3C(=O)CC[C@]3(CC[C@H]2C)[C@H](C)[C@H]1O (some centres undefined),-5%,nt,-3%[13.5 µM],nt,-1%[14.2 µM],5%[10 µM]
Cc1cc(NC(=O)CSc2nnc(CNc3ccc(F)cc3)n2C2CCCCC2)no1,-16%,-1%,3%,?,4%,-6%
O=S(=O)(c1ccc(Cl)cc1)N1CCN(Cc2ccc(O)c3ncccc23)CC1,nt,5µM*,9%,nt,8%,nt
Cc1ccc(C(=O)NCCSc2snnc2C)cc1,-22%,?,?,34,-3%,25%[10 µM]
O=C1C2C3C=CC(C3)C2C(=O)N1c1cccc(N2C(=O)C3C4C=CC(C4)C3C2=O)n1 (centres undefined),-2%,5%,-6%,-99*,-5%,3%
O=c1nc(SCc2c(F)cccc2Cl)nc(-c2ccccc2)[nH]1,nt,11%[9.22 µM],nt,nt,6%,34%[10 µM]
CCN1C(=O)N[C@H](c2ccccc2)C(C(C)=O)=C1C,-4%,nt,16%[13.5 µM],nt,1%[14.2 µM],13%[10 µM]
Oc1cccc(Nc2nc(O)c(/C=C3\C=Nc4ccccc43)s2)c1,nt,-11%[9.22 µM],nt,nt,111%,-13%[10 µM]
COCCNC(=S)Nc1ccc2[nH]c(=O)[nH]c2c1,nt,22%,25µM*,nt,-8%,-15%
CC1(C)CC(=O)C(C=Nc2ccncc2)=C(O)C1,nt,nt,nt,nt,nt,-5%
COC(=O)CCS(=O)(=O)c1nc(-c2ccccc2)cc(C(F)(F)F)n1,28µM*,?,3%,20,-13%,-15%
CCN(CC)CC(=O)NCc1cc(-c2ccc(OC)cc2)no1,1.3µM*,0%,-12%,4,-9%,11%
CCOC(=O)C1=C(C)NC(=O)C1CC(=O)Nc1ccccc1 (centres undefined),35µM*,-1%,24%,?,23%,16%[10 µM]
CCOc1cc(/C=N/N=C2/NC(=O)C(CC(=O)O)S2)ccc1OS(=O)(=O)c1ccc(C)cc1 (centres undefined),nt,-9%[9.22 µM],-11%,nt,20%,-24%
O=C1C=C(O)c2cccc(O)c2C1=O,nt,-2%[9.22 µM],nt,nt,-8%,-4%[10 µM]
Cc1ccc2oc(-c3ccccc3C(=O)O)cc(=O)c2c1,-28%,9%,-3%,-9,6%,15%[0.074 µM]
SMILES,HPGD block,HTT aggregate,ALDH1A1 inh,PNC assembly inh,RGS12 GoLoco inh,HTT cytoprotect
Cc1cc(/C=C2/NC(=O)N(c3ccccc3)C2=O)c(C)n1C(C)C,-7%,16%,?,-19,-1%,nt
CC(C)Nc1nc(-c2ccncc2)nc(-c2ccc(Cl)cc2)c1C#N,nt,4%,1%,nt,6%,-32%
CCN(CC)S(=O)(=O)c1ccc(-c2nnc(SCC(=O)c3ccc(OC)cc3)o2)cc1,-7%,?,0.35µM*,?,-4%,1%
COC(=O)[C@H](Cc1ccccc1)NC(=O)[C@H]1C[C@@H]1[C@H](NC(=O)OCc1ccccc1)c1ccccc1,-6%,nt,-4%,nt,1%,-6%
CCCc1nc2ccccc2n1CCc1ccccc1,-11%,0%,-1%,-8,4%,nt
O=S(=O)(Nc1cc(S(=O)(=O)N2CCOCC2)ccc1N1CCOCC1)c1ccc2c(c1)OCCO2,nt,10%,-1%,nt,-12%,-12%[10 µM]
CC(Sc1nc(N2CCCCC2)c2c(c1C#N)CCCC2)C(=O)O (centres undefined),-15%,3%,-4%,-117*,1%,-4%
COc1ccc(/C=C(/C#N)S(=O)(=O)c2ccc(C)cc2)cc1,25µM*,-9%,-4%,-1,9%,-1%
O=C1C2C3C=CC(C4CC34)C2C(=O)N1/N=C/c1ccc(-c2cccc([N+](=O)[O-])c2)o1 (centres undefined),13µM*,?,14µM*,-16,8%,3%[0.074 µM]
CC(C)Cc1nc(SCc2cccnc2)c2c(=O)n(C)c(=O)n(C)c2n1,nt,-3%,7.1µM*,nt,10%,nt
COc1ccc(CNC(=O)COC(=O)CCc2c[nH]c3ccccc23)cc1,nt,1%,?,nt,12%,0%
CC(C)(C)c1cc(CN(CCO)CCO)cc(C(C)(C)C)c1O,25µM*,?,2.5µM*,?,-13%,-17%[0.074 µM]
C=CCNc1nc(Nc2ccc([N+](=O)[O-])cc2)nc(N2CCCC2)n1,nt,?,32µM*,nt,5%,-156%
COc1ccc2c(c1)C1=C(CC2)C(c2ccc(C)cc2)NC(=S)N1 (centres undefined),nt,-26%,0.4µM*,nt,2%,-92%
CCc1nnc(NC(=O)C(=O)NCCOC(=O)c2ccccc2Cl)s1,-16%,13%,?,-109*,-10%,-52%
N#Cc1c(SCC(=O)O)nc(N2CCOCC2)c2c1CCCC2,nt,-1%[9.22 µM],nt,nt,6%,2%[10 µM]
Cc1ccc(/C=C2/NC(=O)N(c3ccccc3)C2=O)o1,-21%,-9%,10µM*,-2,-31%,-48%
CCOc1c(CNc2nnnn2C)cccc1OC,nt,-11%,10%,nt,10%,13%
COc1cc(NC(=S)NC(=O)c2ccccc2F)ccc1NC(=O)c1ccco1,-26%,4%,32µM*,18,8%,36%[0.074 µM]
O=C(O)CCNC(=O)c1ccc(N=Nc2ccc(O)c(C(=O)O)c2)cc1,nt,-11%,nt,nt,-2%,1%
